Screening results as filed in PubChem BioAssay.
Shown are actives, neighbours in structure and some others; about 19% of the full set was active somewhere.
IL1B secr inh = qHTS for Inhibitors of Inflammasome Signaling: IL-1-beta AlphaLISA Primary Screen; actives 4.7% (n = 360,000); AID 743279, 2014; activity change, % at 57.5 µM; THP-1 LPS/ATP IL-1B secretion, AlphaLISA, 16 h; active compounds read low; in the data active = activity change below about -50%; inconclusive = mostly about -30% to -49%
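Secreted IL-1B measured by AlphaLISA bead assay after 16 h compound exposure of THP-1 cells; compounds (final up to 57.5 uM) added 1 h before LPS (250 ng/mL) and ATP (1.25 mM) stimulation; lower signal means less secretion.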
HT1080NT lethal = qHTS for induction of synthetic lethality in tumor cells producing 2HG: qHTS for the HT-1080-NT fibrosarcoma cell line. AID 686970, 2013. actives 1.6% (n = 360,000). Potency, µM (highest dose often 46.1 µM), inactives show at the top dose activity, negative = less viability, most hits filed as cytotoxic. HT-1080-NT fibrosarcoma viability, CellTiter-Glo ATP luminescence, 48 h;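 note: NT is the 2HG producing partner of a matched IDH1 knockdown line; potency is the fitted concentration of half-maximal effect; 0% = DMSO-treated cells and -100% = media-only wells without cells; nearly all actives have a fitted effect of over 55% in size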
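Viability of the 2HG-overproducing fibrosarcoma line after 48 hours of compound exposure at 37 degrees C was determined by luminescence with CellTiter-Glo, and concentration-effect curves were then fitted and categorized.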
DT40 TDP1 CPT = qHTS for Inhibitors of human tyrosyl-DNA phosphodiesterase 1 (TDP1): qHTS in cells in presence of CPT | AID 686979, 2013 | actives 12% (n = 420,000) | Potency, µM (series often up to 46.2 µM), inactives show top-dose activity change, negative = growth inhibition, actives largely listed as inhibitors | chicken DT40 Tdp1-/-;hTDP1 cells + 20 nM CPT, ATP luminescence, 48 h; note: potency is the fitted concentration of half-maximal effect; nearly all actives have a fitted effect of over 55% in size
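Chicken DT40 Tdp1-/- cells stably complemented with human TDP1 were seeded at 400 cells/well in medium containing 20 nM camptothecin, exposed to pin-transferred compounds, and grown at 37 °C for at least 48 hr. Viability was read as ATP luminescence.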
HT1080 IDH1KD tx = qHTS for induction of synthetic lethality in tumor cells producing 2HG: qHTS for the HT-1080-IDH1KD cell line. actives 2% (n = 360,000). HT-1080 IDH1 knockdown viability, ATP luminescence, 48 h. Potency, µM (highest dose often 46.1 µM), for inactives: at the top dose activity, negative = toxicity, hits mostly cytotoxic;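 note: potency is the fitted concentration of half-maximal effect; 0% = DMSO wells and -100% = cell-free medium wells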
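Assay cells: HT-1080 with IDH1 knockdown, 750 per well, RPMI/5% FBS. Exposure: 48 h at 37 °C following 2 h pre-incubation. Read: CellTiter-Glo luminescence; fitted concentration-response, curve class assigned.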
TDP1 cell noCPT = qHTS for Inhibitors of human tyrosyl-DNA phosphodiesterase 1 (TDP1): qHTS in cells in absence of CPT. DT40 Tdp1-/- hTDP1 cells, no CPT, ATP luminescence, 48 h. Potency, µM (titrated, usually from 46.2 µM), inactives show at the top dose activity change, negative = growth inhibition, most hits filed as inhibitors. actives 15% (n = 420,000). AID 686978, 2013; note: potency is the fitted concentration of half-maximal effect; nearly all actives have a fitted effect of over 55% in size
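Chicken DT40 Tdp1-/- cells complemented with human TDP1, screened without camptothecin (DMSO vehicle only), 400 cells/well. Compounds pin-transferred, cells incubated at 37 °C for at least 48 hr. Growth read as ATP-dependent luminescence (CellTiter-Glo, 30 min at RT).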
* = called active by the depositor; i = inactive; ? = inconclusive; · = not tested or not shown; [ ] = another dose, or the depositor's remark. Unless noted, calls come from the whole dose curve; as a rule, active = well fitted curve in the direction sought with a large enough effect; inconclusive = small, poorly fitted or top-dose-only effect, or another doubt; inactive = no such curve, though single readings can be large; an effect the other way counts as inactive or inconclusive. Unless noted, % is set by controls: 0 for no effect and ±100 for the full control effect.

SMILES	IL1B secr inh	HT1080NT lethal	DT40 TDP1 CPT	HT1080 IDH1KD tx	TDP1 cell noCPT
CCOc1ccc(CCNC(=O)c2cn(C)c3ccc(S(=O)(=O)N4CCOCC4)cc3c2=O)cc1OCC	-22	-6%	?	2%	?
CCc1ccc(NC(=O)C(=O)c2ccccc2NC(C)=O)cc1	21	-4%	-22%	-3%	?
COc1ccc2c(CN3CCN(Cc4ccccc4)CC3)cc(=O)oc2c1	-5	2%	?	-16%	23µM*
CN(c1ccccc1)S(=O)(=O)c1cccc(NC(=O)CCNC(=O)c2ccc(Cl)cc2)c1	-13	-11%	23µM*	-18%	?
CCCCC[C@H]1CN(CCCC)C(=O)[C@@H]1CC(=O)NCc1ccccc1	27	6%	-28%	13%	?
CC(C)CC(N)c1csc(Nc2ccc(C(=O)NCCO)cc2)n1 (stereo unspecified)	23	?	?	29%	?
Oc1ccc2c(c1)OCC1(O)Cc3cc(O)c(O)cc3C21 (stereo unspecified)	-8	-11%	6.5µM*	-16%	6.5µM*
COc1ccccc1C1=Nn2c(nnc2C2CCCCC2)SC1	?	-2%	-30%	-16%	-28%
Cc1ccc(C)c(N2CCN(C(=O)c3cc(S(=O)(=O)N4CCCCC4)cn3C)CC2)c1	·	·	21µM*	·	18µM*
Cc1ccc(Cl)cc1N(C)C(=O)c1sc2nc3n(c(=O)c2c1C)CCCC3	·	·	?	·	16µM*
CCN(CC)C(=O)C(Sc1nnnn1-c1ccc(O)cc1)c1ccccc1 (stereo unspecified)	-74*	-1%	-29%	3%	?
Cc1cccc(N2CCN(C(=O)c3cc(S(=O)(=O)N4CCCC4)cn3C)CC2)c1C	28	?	23µM*	15µM*	?
CN1CCC(CN2c3ccccc3Sc3ccccc32)C1 (stereo unspecified)	·	·	19µM*	·	12µM*
O=C(NC(Nc1nc2ccc([N+](=O)[O-])cc2s1)(C(F)(F)F)C(F)(F)F)c1ccccc1Cl	-69*	3.3µM*	0.33µM*	2.9µM*	0.18µM*
Cc1cccc(OCCC(=O)Nc2ccc(C)c(S(=O)(=O)N3CCCCC3)c2)c1	-72*	-21%	?	-19%	21µM*
CCCCCC(=O)N1C[C@@H](O)[C@H](n2cc(-c3ccc(F)cc3)nn2)C[C@@H]1c1ccccc1	-15	-17%	23µM*	-17%	10µM*
CC(C)(C)OC(=O)C[C@H]1C/C=C\C[C@@H](CC(=O)N(CCO)Cc2ccccc2)C(=O)N2CCC[C@H]2COC1=O	-19	-4%	18µM*	-2%	?
NC1=NC(=Nc2cccc(S(=O)(=O)N3CCOCC3)c2)c2ccccc21	-60*	-22%	?	-27%	-29%
CC(C)(C)c1ccc(OCC(=O)N/N=C/c2ccsc2)cc1	-17	-2%	-14%	3%	?
CN(C)CCNc1c(N)c(=O)oc2ccccc12	19	12%	?	1%	?
COc1ccccc1-c1cc(C(=O)NN)[nH]n1	14	21µM*	?	13µM*	?
CCN(CC(=O)Nc1ccc([N+](=O)[O-])cc1OC)c1ccccc1	?	-30%	?	0%[9.24 µM]	?
O=C(Nc1ccccc1)C1=C[C@@H](C2CCCCC2)C[C@@H](OCCCCO)O1	?	-4%	0%	-5%	-28%
COc1ccc(C(=O)O)cc1S(=O)(=O)Nc1ccccc1-c1ccccc1	11	16%	-10%	18%	0%
CCOc1ccc2nc(NC(=O)CN3C(=O)C4CCCCC4C3=O)sc2c1 (stereo unspecified)	-8	-4%	-17%	-15%	-28%
SMILES	IL1B secr inh	HT1080NT lethal	DT40 TDP1 CPT	HT1080 IDH1KD tx	TDP1 cell noCPT
O=C(Nc1ccccc1)C1=C[C@@H](c2ccccc2)C[C@@H](OCc2ccc(CO)cc2)O1	14	-4%	?	-11%	-20%
CCS(=O)(=O)c1oc(-c2ccc(F)cc2)nc1S(=O)(=O)c1ccc(Br)cc1	·	·	0.92µM*	·	1.2µM*
O=C1c2ccccc2NC(c2ccccn2)N1c1ccccc1F (stereo unspecified)	-8	5%	-8%	-2%	-2%
O=C(NC(c1ccccc1)c1ccsc1)C1CCN(Cc2ccccc2)CC1 (stereo unspecified)	49	-5%	?	7%	?
Cc1nc(C(F)(F)F)c(C(=O)O)cc1-c1nc(-c2ccccc2)cs1	1	9%	3%	0%	-3%
Cc1ccc2oc(=O)c3cc(C(=O)NCCN4CCN(C)CC4)sc3c2c1	-5	8%	23µM*	27%	?
CC1(C(=O)NCc2ccc(Cl)cc2)CCN1C(=O)Cc1cccc2ccccc12 (stereo unspecified)	0	-22%	?	-4%	?
COc1ccc(C[C@H]2CN3C(=NC[C@@H]3Cc3ccc(O)cc3)N2C[C@H](C)NC(=O)c2ccc(C)c(Br)c2)cc1	?	-15%	4.6µM*	-14%	21µM*
COc1cccc(CNC(=O)c2cc(C)nc3ccccc23)c1	25	13%	0%	1%	1%
S=c1[nH]nc(-c2cccc(Cl)c2)n1CCN1CCCCC1	18	12%	3%	11%	-16%
CC[C@@]1(C(=O)OC)N[C@H](CN(C)C(=O)Nc2ccc(F)cc2)[C@@H]2C(=O)N(Cc3ccccc3)C(=O)[C@@H]21	-5	-6%	-27%	-2%	-23%
FC(F)(F)c1cccc(N2CCN(C(=S)NCC3CCCO3)CC2)c1 (stereo unspecified)	28	-9%	?	?	23µM*
O=C(NC(=S)Nc1nc2ccc(F)cc2s1)c1ccco1	41	8%	4.1µM*	1%	2.9µM*
CC1CCN(C(=O)c2[nH]cnc2C(=O)N[C@@H](CCCCNC(=O)OC(C)(C)C)C(=O)OC(C)(C)C)CC1	0	?	?	0%	?
N=C(SC1CC(=O)N(c2ccc(F)cc2)C1=O)N1N=C(c2ccccc2)CC1c1ccccc1 (stereo unspecified)	16	1%	16µM*	0%	?
CCOc1ccc(C(C(=O)NC2CCCCC2)N(C(=O)Cc2cccs2)c2ccc(-n3cnnn3)c(OC)c2)cc1 (stereo unspecified)	0	?	?	?	23µM*
Cc1[nH]n(-c2ccc([N+](=O)[O-])cc2)c(=O)c1C=NCCN1CCN(C(=O)c2ccc(F)cc2)CC1	4	2%	-5%	3%	2%
